Bioassay records as filed in PubChem BioAssay.
D3 antag = qHTS of D3 Dopamine Receptor Antagonist: qHTS. D(3) dopamine receptor (Homo sapiens), P35462. D3R cells, DiscoveRx beta-arrestin luminescence, antagonist mode; stronger effect = lower value. 2.5% of 360,000 active. AID 652054, 2013. max response, negative = inhibition, %; in the data active = max response below about -50%
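Cells plated overnight at 1500 cells/well, then exposed to library compounds with dopamine controls for 90 minutes at 37 degrees C. DiscoveRx reagent added for 30–60 minutes at room temperature; luminescence read, quantitative HTS format.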
TRPML1 agonist = qHTS for Agonists of the Human Mucolipin Transient Receptor Potential 1 (TRPML1); Mucolipin-1 (Homo sapiens), Q9GZU1; TRPML1-expressing cells, Ca2+ dye fluorescence, FDSS; activation, % (concentration not given with the values); 0.12% of 410,000 active; in the data active = activation above about 50%
Target sequence (Q9GZU1 whole entry, looked up): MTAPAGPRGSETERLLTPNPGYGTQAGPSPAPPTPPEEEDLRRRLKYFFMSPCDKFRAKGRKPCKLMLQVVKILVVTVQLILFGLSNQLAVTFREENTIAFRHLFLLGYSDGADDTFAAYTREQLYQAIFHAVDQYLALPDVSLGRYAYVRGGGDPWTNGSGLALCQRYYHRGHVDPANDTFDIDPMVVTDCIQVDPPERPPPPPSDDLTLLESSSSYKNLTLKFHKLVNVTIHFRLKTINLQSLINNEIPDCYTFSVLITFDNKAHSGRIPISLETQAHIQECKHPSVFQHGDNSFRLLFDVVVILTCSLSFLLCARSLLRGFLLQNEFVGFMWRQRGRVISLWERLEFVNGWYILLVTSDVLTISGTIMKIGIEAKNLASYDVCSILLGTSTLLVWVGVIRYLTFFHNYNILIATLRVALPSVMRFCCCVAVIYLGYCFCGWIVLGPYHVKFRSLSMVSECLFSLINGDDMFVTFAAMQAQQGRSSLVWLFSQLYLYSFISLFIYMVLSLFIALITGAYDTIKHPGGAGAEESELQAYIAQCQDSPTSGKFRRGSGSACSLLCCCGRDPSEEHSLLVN
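Calcium fluorescence on an FDSS kinetic reader gave the read-out. Tet-induced TRPML1-DL cells were plated overnight, dye-loaded (Ca8 with quencher, 45-90 min, room temperature, dark), then read 110 s after compound addition, and again 110 s after 4uM final 54-4 (EC80).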
TRPML1 blocker = qHTS for Inhibitors of the Human Mucolipin Transient Receptor Potential 1 (TRPML1) | Mucolipin-1 (Homo sapiens), Q9GZU1 | TRPML1-inducible cells, Ca2+ dye fluorescence, FDSS; stronger effect = lower value; inhibition of EC80 agonist-evoked calcium signal | activity change, negative = inhibition, % (test concentration not listed) | 0.02% of 390,000 active; in the data active = activity change below about -50%;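 note: stimulus is agonist 54-4 at its EC80 concentration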
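Calcium fluorescence in TRPML1-DL cells induced overnight with Tet: a 110 s read after compound pin addition, then a 110 s antagonist read after challenge with 54-4 at 4 uM final (EC80).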
D3 ag = qHTS of D3 Dopamine Receptor Agonist: qHTS; 0.58% of 410,000 active; max activation, %; AID 652048, 2013; D(3) dopamine receptor (Homo sapiens), P35462; D3R DiscoveRx beta-arrestin cells, luminescence, 90 min; in the data active = max activation above about 30%
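Agonist mode: compounds and dopamine controls were applied to plated cells for 90 min at 37 degrees C after an overnight attachment at 1500 cells/well. Luminescent read-out followed 30 - 60 minutes at room temperature with DiscoveRx detection reagent.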
Numbers stand for hits; n = inactive; u = inconclusive; x = not tested or not shown. Rows were chosen to be rich in hits. Some 2.9% of all compounds tested hit in one or more screens of this group.

SMILES	D3 antag	TRPML1 agonist	TRPML1 blocker	D3 ag
COc1cc(OC)cc(C(=O)N2CCN(C3CCCCC3)CC2)c1	u	n	n	n
CCN(CC)c1ccc(/C=C/c2ccncc2)cc1	x	n	x	x
CCOc1ccc(S(=O)(=O)N(CC(=O)N2CCc3ccccc32)Cc2ccco2)cc1	-66.2	n	n	n
CN1CCc2c(sc(/N=C/c3c[nH]c4ccccc34)c2C(N)=O)C1	-52	n	n	n
CN1CCN(C(=O)NC2CCCCC2)CC1	-54	n	n	n
CCN(CC)CCN(C(=O)c1ccc2c(c1)CCCC2)c1nc2ccc(C)cc2s1	-51	n	n	n
Cc1ccc(Cl)cc1-c1cc(C(=O)NCc2ccccc2)[nH]n1	-51	n	x	n
CCN(Cc1ccc2c(c1)OCCO2)C(=O)CSc1nc(C)nc2sc(C)c(C)c12	n	n	n	31
O=C(Nc1nnc(SCc2ccc(F)cc2)s1)c1ccc2ncsc2c1	n	n	n	n
Cc1ccc(Nc2nc(N/N=C/c3c[nH]c4ccccc34)nc(N3CCOCC3)n2)cc1	n	n	n	n
COc1cc(NC(=O)CCCOc2cc(=O)n(C)c3ccccc23)cc(OC)c1OC	x	n	n	n
COc1c([N+](=O)[O-])ccc(N)c1N	x	n	x	x
O=C(CN1C(=O)COc2ccccc21)NCCCN1CCOCC1	n	n	n	n
COC(=O)CN1CC(=O)c2ccccc2S1(=O)=O	x	n	n	x
COc1ccc(-c2cc3ccccc3n2CC(O)CN2CCC(C)CC2)cc1 (configuration not stated)	-111	n	n	n
Cc1oc(=O)c(NC(=O)c2cccc(Cl)c2)cc1C(=O)c1ccccc1	-63	n	n	n
CN(C)CCn1c(=O)n(Cc2ccco2)c(=O)c2c3c(sc21)CCCCC3	n	n	n	n
CC(=O)N1CCCc2cc(S(=O)(=O)N3CCN(C4CCCCC4)CC3)ccc21	-56	n	n	n
CCc1ccc(NC(=O)CN2CCN(C3CCCCC3)C(=O)C2=O)cc1	x	n	n	n
COc1cc(Cl)c(CNC[C@H]2O[C@@H](n3cnc(C(N)=O)n3)[C@H](O)[C@@H]2O)c(Cl)c1O	n	n	n	n
O=C(O)c1cccc(NC(=S)NC(=O)c2ccc(-c3ccccc3)cc2)c1	n	n	n	n
CCN(CC)CCOc1ccc(/C(=C(\Cl)c2ccccc2)c2ccccc2)cc1	-65.1	n	n	x
O=C(/C=C/c1ccc(F)cc1)N1CCN(Cc2ccccc2)CC1	-69	n	n	n
CCN(Cc1ccccc1)Cc1c(F)cccc1F	n	n	n	n
CC(C)[C@@H](C)/C=C/[C@@H](C)[C@H]1CC[C@H]2/C(=C/C=C3\C[C@@H](O)CC[C@@H]3C)CCC[C@]12C	x	x	x	n
SMILES	D3 antag	TRPML1 agonist	TRPML1 blocker	D3 ag
CN(C)CCN1CCN(C(c2ccnc3ccccc23)c2nnnn2-c2ccc3c(c2)OCCO3)CC1 (configuration not stated)	n	n	x	n
Brc1ccc(-c2csc(N/N=C/c3ccco3)n2)cc1	n	n	n	30
CN1C2CCC1/C(=C\c1ccccc1F)C(=O)/C2=C/c1ccccc1F	-54	n	n	n
CCN1C(=O)c2ccccc2S(=O)c2ccc(C(=O)NCCN(CC(C)C)CC(C)C)cc21 (configuration not stated)	-65	n	n	n
COCCCNC(=O)C[C@H]1C[C@H](C(=O)N2CCOCC2)[C@@]2(C)c3[nH]c4cc(-c5ccco5)ccc4c3CCN2C1=O	n	n	n	35.0
CCOc1ccccc1NC(=O)c1c(Br)cnn1C	n	n	n	35.4
COc1ccc(CCC(=O)NC2CC(=O)N(c3ccc(C)cc3)C2)cc1 (configuration not stated)	x	n	n	71
